The nature of assay [1]: Nuclear factor erythroid 2-related factor 2/antioxidant responsive element (Nrf2/ARE) small molecule agonists: qHTS cell viability counter screen in human keratinocytes (AID 1919968; active = well fitted curve in the direction sought with a large enough effect in the repeat runs; an effect the other way counts as inactive or inconclusive; note: nearly all actives have a fitted effect of over 55% in size; note: potency is the fitted concentration of half-maximal effect). The gist of the method:
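Cytotoxicity was multiplexed with the Nrf2/ARE luciferase assay in the same wells. Stably transfected HaCaT keratinocytes were treated with test compounds for 23 h at 37 C. Cell viability was then measured by CellTiter-Fluor fluorescence.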

Assay [2] is described as follows: Nuclear factor erythroid 2-related factor 2/antioxidant responsive element (Nrf2/ARE) small molecule agonists: luciferase reporter gene qHTS assay in human keratinocytes (AID 1919969). Note: nearly all actives have a fitted effect of over 35% in size. Note: potency is the fitted concentration of half-maximal effect.
The target of assay [3] is Gonadotropin-releasing hormone receptor (Homo sapiens) (UniProt P30968). Briefly: Human gonadotropin-releasing hormone receptor (GnRHR) small molecule agonists, calcium flux assay in GnRHR-HEK293 cells (AID 1920063). Note: nearly all actives have a fitted effect of over 35% in size. The gist of the method:
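Agonist activity was measured as intracellular calcium flux in HEK293 cells engineered to stably express human GnRHR. After dye loading for 1 hour at 37 C, compounds in DMSO were added and fluorescence was followed for 3 minutes.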

Assay [4] addresses KiSS-1 receptor (Homo sapiens) (UniProt Q969F8). The assay is described as follows: Human kisspeptin (KISS1R) small molecule agonists, calcium flux assay in KISS1R-HEK293 cells (AID 1920064; active = well fitted curve in the direction sought with a large enough effect in the repeat runs; an effect the other way counts as inactive or inconclusive). The gist of the method: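 Agonist activity is monitored as intracellular calcium rise in engineered HEK293 cells carrying human KISS1R. Cells are dye-loaded for 1 h at 37 C before compound addition, and fluorescence is recorded for 3 min.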

Assay [5] is described as follows: G protein-coupled receptor (GPCR) small molecule agonists, calcium flux assay: HEK293 wild type cell line counter screen (AID 1920065). In outline:
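Seed cells, incubate 18 h (37 C, 5% CO2); add calcium dye, 1 h at 37 C; pin-transfer compounds, ATP control or DMSO; read fluorescence 480/540 nm each second for 3 min.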

Assay [6] can be described thus: p53 small molecule agonists, cell-based qHTS assay with human liver microsomes (AID 1963577). In outline: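 Fluorescence of the beta-lactamase reporter in p53RE-bla cells, detected with LiveBLAzer substrate (2 h, room temperature, dark), served as the read-out after 16 h compound exposure at 37 C with human liver microsomes and NADPH, each 0.5 mg/mL final.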
Assay [7] is described as follows: p53 small molecule agonists, cell-based qHTS assay with rat liver microsomes (AID 1963578). In outline: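 Cells carrying a p53 response element–beta-lactamase reporter were plated and rested 5 h, then dosed with compound in DMSO plus rat liver microsomes and NADPH, each at 0.5 mg/mL final. After 16 h at 37 C, LiveBLAzer substrate was added for 2 h.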
A short description of assay [8]: p53 small molecule agonists, cell-based qHTS assay with human liver microsomes: qHTS cell viability counter screen (AID 1963579). Note: nearly all actives have a fitted effect of over 45% in size. The gist of the method:
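Cytotoxicity counter screen: p53RE-bla, 4,000 cells/well; 5 h settle, 37 C/5% CO2; cpd + HLM 0.5 mg/mL + NADPH 0.5 mg/mL (final); 16 h, 37 C; CellTiter-Glo, 30 min RT, luminescence.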

Assay [9] in a line: p53 small molecule agonists, cell-based qHTS assay: qHTS cell viability counter screen (AID 1963581). Note: nearly all actives have a fitted effect of over 45% in size. The gist of the method:
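Viability was counter-screened in parallel with the p53 agonist reporter by measuring intracellular ATP luminescence in the same HCT-116 p53RE-bla wells after 16 h compound treatment at 37 C.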

A short description of assay [10]: p53 small molecule agonists, cell-based qHTS assay (AID 1963582; active = well fitted activation curve with a large enough effect in the signal ratio in the repeat runs, not every such curve was filed as active; the % refers to the signal ratio). The gist of the method:
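Cells carrying a p53-responsive bla reporter are treated with test compounds for 16 h at 37 C; beta-lactamase activity is then detected with LiveBLAzer B/G FRET substrate after 2 h at room temperature.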

Assay [11] has as its target 5-hydroxytryptamine receptor 2A (Homo sapiens) (UniProt P28223). The assay is described as follows: 5-hydroxytryptamine receptor 2A (HTR2A) small molecule antagonists, cell-based qHTS assay (AID 1963586). Note: nearly all actives have a fitted effect of over 45% in size. In outline:
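CHO cells stably expressing human HTR2A were plated for 18 h at 37 C, then loaded with calcium dye for 1 h. Compounds were preincubated 5 min at room temperature before DOI (4 nM solution) was added. Kinetic fluorescence was read for 3 min.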

Assay [12] shares this target. Briefly: 5-hydroxytryptamine receptor 2A (HTR2A) small molecule agonists, cell-based qHTS assay (AID 1963587). Note: nearly all actives have a fitted effect of over 30% in size. The gist of the method:
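HTR2A-CHO cells, plated 18 h at 37 C/5% CO2, dye-loaded 1 h at 37 C; compounds in DMSO added by pin tool (agonist mode). Intracellular calcium flux read as kinetic fluorescence on FDSS over 2 min at 1 s intervals.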

In assay [13] the target is Muscarinic acetylcholine receptor M1 (Homo sapiens) (UniProt P11229). The assay is described as follows: Cholinergic receptor muscarinic 1 (CHRM1) small molecule antagonists, cell-based qHTS assay (AID 1963588). Note: nearly all actives have a fitted effect of over 40% in size. In outline: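 Compounds were tested at 15 concentrations in three independent runs. Dye-loaded CHRM1-CHO cells were exposed 5 min at room temperature before stimulation by acetylcholine added at 50nM. Intracellular calcium was read kinetically on FDSS for 3 min.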

Assay [14] shares this target. Briefly: Cholinergic receptor muscarinic 1 (CHRM1) small molecule agonists, cell-based qHTS assay (AID 1963589). Note: nearly all actives have a fitted effect of over 35% in size. Note: potency is the fitted concentration of half-maximal effect. The gist of the method: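 Cells were plated and incubated 18 h at 37 C/5% CO2, loaded with calcium dye for 1 h at 37 C, then treated with compounds in DMSO. Fluorescence was recorded kinetically at 1 sec intervals.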
Assay [15] in a line: cAMP Responsive Elements (CRE) small molecule agonists, cell-based qHTS assay (AID 1963590). The gist of the method: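 Cells carrying a CRE-driven beta-lactamase reporter (HEK 293T) are seeded, incubated overnight (18 h), and treated with test compounds for 3 h at 37 C; reporter activity is then detected with a FRET substrate after 2 h at room temperature.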
Assay [16] concerns the target Beta-2 adrenergic receptor (Homo sapiens) (UniProt P07550). The assay is described as follows: Adrenergic beta2 receptor (ADRB2) small molecule antagonists, cell-based qHTS assay (AID 1963592). Note: series mostly up to about 92 µM; nearly all actives have a fitted effect of over 50% in size. The gist of the method: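 Assay format: CHO-ADRB2 cells, 18-20hr seeding at 37C/5% CO2, then compound plus 1nM isoproterenol agonist mix for 0.5hr RT. Homogeneous time-resolved fluorescence cAMP detection after 1hr, expressed as 665/615 nm ratio.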

Assay [17] has the same target. Briefly: Adrenergic beta2 receptor (ADRB2) small molecule agonists, cell-based qHTS assay (AID 1963593).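 Note: CHO cells stably overexpressing human ADRB2.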 In outline: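 CHO cells stably over-expressing ADRB2 were plated overnight at 37C, then dosed with compounds plus a stimulation mix containing 100uM IBMX and 25uM Ro-20-1724 for 0.5hr at room temperature. cAMP was measured by HTRF competition, 1hr.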
For assay [18], the target named is D(2) dopamine receptor (Homo sapiens) (UniProt P14416). Briefly: Dopamine D2 receptor (DRD2) small molecule antagonists, cell-based qHTS assay (AID 1963595; active = well fitted inhibition curve with a large enough effect in the signal ratio in the repeat runs, with a control signal flat; the % refers to the signal ratio). In outline:
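DRD2-HEK293; 0.1 mM Ro20-1724; cpd 10 min RT; NKH477 200 nM + quinpirole 12 nM, 30 min RT; HTRF cAMP (cAMP-d2/anti-cAMP cryptate), 665/620 nm ratio after 1 h.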

Assay [19] is described as follows: cAMP Responsive Elements (CRE) small molecule antagonists, cell-based qHTS assay (AID 1963591; active = well fitted inhibition curve with a large enough effect in the signal ratio in the repeat runs, not every such curve was filed as active; the % refers to the signal ratio). In outline: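 Cells (CRE-bla HEK 293T, DMEM with 10% dialyzed FBS and 25 mM HEPES) are seeded and incubated 18 h. Compounds are added with NKH477 agonist at 0.25 uM final for 3 h, then FRET substrate for 2 h.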
The target of assay [20] is D(2) dopamine receptor (Homo sapiens) (UniProt P14416). Briefly: Dopamine D2 receptor (DRD2) small molecule agonists, cell-based qHTS assay (AID 1963594). Note: nearly all actives have a fitted effect of over 35% in size. In outline: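 HEK293 cells stably expressing DRD2 were cultured 24 h at 37 C, then given Ro20-1724 (0.1 mM final) and compounds for 10 min at room temperature. NKH477 (200nM) was then added for 30 min. cAMP was read by HTRF.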

Records with an inconclusive call do not appear. A structure can be active in one record and inactive in another. The source made the active and inactive calls. Unless noted, calls come from the whole dose curve.

Sequence of KiSS-1 receptor (Homo sapiens) (Q969F8 whole entry, looked up): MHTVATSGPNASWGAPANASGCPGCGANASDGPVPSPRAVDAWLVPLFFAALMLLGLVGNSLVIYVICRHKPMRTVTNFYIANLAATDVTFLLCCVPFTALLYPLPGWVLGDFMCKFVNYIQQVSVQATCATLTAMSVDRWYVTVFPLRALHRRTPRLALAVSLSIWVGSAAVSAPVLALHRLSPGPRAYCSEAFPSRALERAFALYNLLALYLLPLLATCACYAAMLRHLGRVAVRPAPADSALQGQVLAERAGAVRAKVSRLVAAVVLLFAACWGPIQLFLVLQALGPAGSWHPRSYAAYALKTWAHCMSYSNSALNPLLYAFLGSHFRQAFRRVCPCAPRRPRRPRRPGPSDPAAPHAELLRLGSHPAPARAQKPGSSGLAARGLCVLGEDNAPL
Sequence of Gonadotropin-releasing hormone receptor (Homo sapiens) (P30968 whole entry, looked up): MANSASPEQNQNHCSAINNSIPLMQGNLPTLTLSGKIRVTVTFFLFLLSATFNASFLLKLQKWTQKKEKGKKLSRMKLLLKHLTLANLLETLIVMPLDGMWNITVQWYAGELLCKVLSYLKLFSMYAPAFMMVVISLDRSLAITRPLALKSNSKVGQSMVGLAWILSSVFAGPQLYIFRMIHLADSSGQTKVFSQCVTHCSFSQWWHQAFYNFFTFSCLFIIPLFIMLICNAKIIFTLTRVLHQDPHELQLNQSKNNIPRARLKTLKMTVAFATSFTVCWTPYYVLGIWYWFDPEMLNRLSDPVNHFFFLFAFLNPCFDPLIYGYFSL
Sequence of D(2) dopamine receptor (Homo sapiens) (P14416 whole entry, looked up): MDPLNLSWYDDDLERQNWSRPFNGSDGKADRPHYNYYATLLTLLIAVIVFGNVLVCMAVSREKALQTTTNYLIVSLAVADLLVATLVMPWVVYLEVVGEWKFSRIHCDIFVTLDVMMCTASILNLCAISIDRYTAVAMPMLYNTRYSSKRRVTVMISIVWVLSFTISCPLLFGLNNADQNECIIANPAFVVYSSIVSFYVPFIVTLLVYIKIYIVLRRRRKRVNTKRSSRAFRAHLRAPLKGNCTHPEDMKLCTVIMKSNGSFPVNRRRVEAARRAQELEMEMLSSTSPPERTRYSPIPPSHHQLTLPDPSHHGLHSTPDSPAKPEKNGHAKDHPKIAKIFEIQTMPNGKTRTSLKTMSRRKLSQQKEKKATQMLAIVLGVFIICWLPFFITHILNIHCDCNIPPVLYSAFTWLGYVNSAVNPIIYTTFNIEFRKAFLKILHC
Sequence of 5-hydroxytryptamine receptor 2A (Homo sapiens) (P28223 whole entry, looked up): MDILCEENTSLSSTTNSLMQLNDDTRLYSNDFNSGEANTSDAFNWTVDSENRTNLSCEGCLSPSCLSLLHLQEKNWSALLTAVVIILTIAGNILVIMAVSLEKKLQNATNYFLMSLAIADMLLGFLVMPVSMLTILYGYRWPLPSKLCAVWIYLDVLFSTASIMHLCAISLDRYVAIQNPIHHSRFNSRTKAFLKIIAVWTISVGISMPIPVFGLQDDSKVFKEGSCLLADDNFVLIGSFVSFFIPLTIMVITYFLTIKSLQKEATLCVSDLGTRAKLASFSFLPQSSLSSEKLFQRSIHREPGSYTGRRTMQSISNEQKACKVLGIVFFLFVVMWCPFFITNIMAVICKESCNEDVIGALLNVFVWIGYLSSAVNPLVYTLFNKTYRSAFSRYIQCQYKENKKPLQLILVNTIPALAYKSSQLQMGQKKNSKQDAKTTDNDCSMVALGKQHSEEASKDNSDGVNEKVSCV
Sequence of Beta-2 adrenergic receptor (Homo sapiens) (P07550 whole entry, looked up): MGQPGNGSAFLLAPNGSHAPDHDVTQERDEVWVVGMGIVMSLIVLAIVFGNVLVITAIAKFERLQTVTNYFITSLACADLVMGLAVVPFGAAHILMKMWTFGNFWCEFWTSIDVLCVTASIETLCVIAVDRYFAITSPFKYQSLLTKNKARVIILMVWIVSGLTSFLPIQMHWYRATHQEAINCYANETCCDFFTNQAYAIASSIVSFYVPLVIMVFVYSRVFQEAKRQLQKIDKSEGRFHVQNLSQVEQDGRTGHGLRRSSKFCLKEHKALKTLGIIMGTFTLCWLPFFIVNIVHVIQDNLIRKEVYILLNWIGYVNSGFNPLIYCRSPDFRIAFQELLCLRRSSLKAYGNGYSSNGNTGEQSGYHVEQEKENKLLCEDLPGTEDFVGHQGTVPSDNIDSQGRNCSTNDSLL
Sequence of Muscarinic acetylcholine receptor M1 (Homo sapiens) (P11229 whole entry, looked up): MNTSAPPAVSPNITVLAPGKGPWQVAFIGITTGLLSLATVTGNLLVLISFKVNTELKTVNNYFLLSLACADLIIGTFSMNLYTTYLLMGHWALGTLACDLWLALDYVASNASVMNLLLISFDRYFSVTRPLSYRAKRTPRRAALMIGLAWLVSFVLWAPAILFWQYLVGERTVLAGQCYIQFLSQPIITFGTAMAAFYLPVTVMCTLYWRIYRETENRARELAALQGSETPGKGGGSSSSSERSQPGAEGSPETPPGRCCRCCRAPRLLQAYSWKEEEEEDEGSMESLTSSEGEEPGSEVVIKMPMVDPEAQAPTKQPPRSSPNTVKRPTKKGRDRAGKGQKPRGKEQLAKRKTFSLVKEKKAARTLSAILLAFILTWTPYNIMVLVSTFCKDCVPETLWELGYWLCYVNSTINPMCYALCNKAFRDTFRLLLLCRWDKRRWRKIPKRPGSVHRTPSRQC

For the compound `CC(=O)OCCCc1ccccc1`, the Potency entry in assay [1], in assay [2], in assay [3], in assay [4], in assay [5] and in assay [6] was “inactive” each time. The Potency entry in assay [7], in assay [8], in assay [9], in assay [10], in assay [11] and in assay [12] was “inactive” in each case. Also, the Potency result in [13], in assay [14], in assay [15], in assay [16], in [17] and in [18] was “inactive” throughout.
Regarding `COC(=O)c1ccc(C(=O)OC)cc1`, the Potency in assay [1] is 2.47 µM (active) and inactive. For the same compound, the Potency result in [2], in assay [3], in assay [4], in [5], in assay [6] and in [7] was “inactive” each time. In addition, the Potency entry in [8], in assay [9], in assay [10], in assay [11], in assay [12] and in assay [13] was “inactive” in each case. Also, the Potency result in [14], in [15], in assay [19], in assay [16], in [20] and in assay [18] was “inactive” throughout.
`C=CCCCCCCCCCCCC`: the Potency result in [1], in assay [2], in assay [3], in assay [4], in assay [5] and in assay [6] was “inactive” each time. Besides, the Potency result in assay [7], in assay [8], in assay [9], in assay [10], in [11] and in assay [12] was “inactive” each time. Also, the Potency entry in assay [13], in [15], in [19], in [16], in [17] and in [20] was “inactive” in each case. Also, the Potency entry in assay [18] is “inactive”. In assay [14], the Potency was 0.245 µM (active).
Regarding `CC(C)CC(O)CC(C)C`, the Potency entry in assay [1], in assay [2], in assay [3], in assay [4], in assay [5] and in assay [6] was “inactive” each time. Further, the Potency entry in assay [7], in [8], in assay [9], in assay [10], in assay [11] and in assay [12] was “inactive” each time. Moreover, the Potency entry in assay [13], in assay [14], in assay [15], in assay [19], in assay [16] and in assay [17] was “inactive” each time. For the same compound, the Potency entry in assay [20] and in [18] was “inactive” throughout.
With `C=CCCC(=O)/C=C/C1C(C)=CCCC1(C)C` (centres undefined), the Potency entry in assay [1], in [3], in assay [4], in assay [5], in assay [6] and in assay [7] was “inactive” each time. The Potency entry in [8], in [9], in [10], in assay [11], in assay [12] and in [13] was “inactive” throughout. Moreover, the Potency result in [14], in assay [15], in assay [19], in assay [16], in assay [17] and in assay [20] was “inactive” each time. The Potency in assay [2] is 54.5 µM (active).
As to `CNc1ccccc1`, the Potency entry in [1], in [2], in assay [3], in [4], in assay [5] and in assay [6] was “inactive” each time. For the same compound, the Potency entry in assay [7], in [8], in assay [9], in [10], in assay [11] and in assay [12] was “inactive” each time. Besides, the Potency entry in assay [13], in assay [14], in [15], in [19], in assay [16] and in assay [17] was “inactive” throughout. Also, the Potency entry in assay [20] and in assay [18] was “inactive” in each case.
Turning to `CC[C@H](C)[C@@H](C(=O)O)n1sc2ccccc2c1=O`, the Potency result in assay [1], in assay [3], in [4], in assay [5], in assay [6] and in assay [7] was “inactive” throughout. Further, the Potency result in assay [8], in [9], in assay [10], in [11], in assay [12] and in assay [13] was “inactive” throughout. The Potency entry in [14], in assay [15], in assay [19], in [16] and in assay [20] was “inactive” in each case. In addition, in assay [2], the Potency was 54.5 µM (active).

These data come from PubChem BioAssay (Tox21).
